The full ranking holds about 68,000 sequences; the median of “fluorescence intensity (a.u.)” is about 9,100, and the highest 2% start at about 16,000. The full list was thinned out, with the highest values kept by preference.
The sequences below were run against OsWRKY34 (Oryza sativa, UniProt Q0JBA9 1-250) (assay: protein-binding microarray (RPBM); PBS, 2% BSA, 51.3 ng/ul salmon testes DNA, 50 uM zinc acetate, 200 nM TF, 25 C, 1 h; high values mean tight binding). Conditions: protein: recombinant; tags: N-terminal polyhistidine and DsRed monomer fusion (pET32a); label: CyDye5-dUTP incorporated in the synthesized complementary strand; 3' TTTTT single-stranded linker to array surface; dsDNA, one strand shown.
OsWRKY34, sequence (Q0JBA9 entry or part of it): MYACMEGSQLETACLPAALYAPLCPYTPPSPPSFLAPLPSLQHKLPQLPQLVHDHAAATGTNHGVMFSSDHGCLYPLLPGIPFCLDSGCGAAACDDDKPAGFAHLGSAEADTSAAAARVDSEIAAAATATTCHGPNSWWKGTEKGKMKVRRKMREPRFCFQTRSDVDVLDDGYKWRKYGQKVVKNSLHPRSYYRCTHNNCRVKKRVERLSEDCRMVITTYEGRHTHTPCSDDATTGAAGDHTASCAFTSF
Outline: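 Using Ni–NTA, transcription factors fused N-terminally to polyhistidine and DsRed were purified after expression in E. coli BL21-CodonPlus. These were incubated at 200 nM with a blocked, double-stranded custom Agilent array for 1 h at 25 °C in a buffer containing 50 µM zinc acetate, and the array was washed. The binding signal is per-feature fluorescence intensity (arbitrary units) on an Axon 4000B scanner.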
For “GCAGCCCTCAATTTCTATGGCGATCGCCTCTGCTTCGTCGCGGAGTCACCTAGTGCAG”, the binding signal was 8440 fluorescence intensity (a.u.). For “TCATTATGGTGTTTCTTAATTGCTTTTTTCTTTTTATTATCGGAGTCACCTAGTGCAG”, the binding signal was 8300 fluorescence intensity (a.u.). “TGTTATTGTCCTGTATCAGTCCCGTGCTGTTTTTCTCTTTCGGAGTCACCTAGTGCAG” was tested, and the binding signal was 13000 fluorescence intensity (a.u.). “CCTTTCCTAAGTCTCTGTTTTAACATCTCTATTGGGGCATCGGAGTCACCTAGTGCAG” was tested, and the binding signal was 8940 fluorescence intensity (a.u.). “TGCGTACACTCCTTTGAAACCCCATTGCTATGTAGACAATCGGAGTCACCTAGTGCAG” was tested, and the binding signal was 8020 fluorescence intensity (a.u.). In the case of “CCTGTTTTTTGTTTTTGGTGGTGGTTCCGTCTCGGTTAATCGGAGTCACCTAGTGCAG”, the binding signal is reported as 9840 fluorescence intensity (a.u.). In the case of “AAAATGTTTGACACCGTTGACTTTTTAGCATATGTTTGACCGGAGTCACCTAGTGCAG”, the binding signal is reported as 30800 fluorescence intensity (a.u.). For “GAGACGTTGTATATCTGGTTTTGTGGTTTGGGGATGTTTTCGGAGTCACCTAGTGCAG”, the binding signal was 20100 fluorescence intensity (a.u.). For “AGCACATAGCTAGTTAGCCACATATTATTTGATCACTAAACGGAGTCACCTAGTGCAG”, the binding signal was 8980 fluorescence intensity (a.u.). “TATGTGTTTTTTGCCGATTAAATTATTACGGGATATATAACGGAGTCACCTAGTGCAG” was tested, and the binding signal was 9680 fluorescence intensity (a.u.). In the case of “TTGGGTGGGATTTAAACAGGGTATTAGTGGATAATGATGTCGGAGTCACCTAGTGCAG”, the binding signal is reported as 9570 fluorescence intensity (a.u.). With “ATTTGTTCCCATCCATCTCGGCCCTGTCGCCATTGTGCCACGGAGTCACCTAGTGCAG” the binding signal was 9450 fluorescence intensity (a.u.). In the case of “ATATATATATATATATATATATATATGCAGCAACAGGGCCCGGAGTCACCTAGTGCAG”, the binding signal is reported as 17400 fluorescence intensity (a.u.). For “CTACATCTTCTCTCGCTATCTCTCTCTGTACTCTCTCTCTCGGAGTCACCTAGTGCAG”, the binding signal was 11400 fluorescence intensity (a.u.). For “ATGCCCTGTTACCTGTGTGTGATTTCTTTGTGCTCCATAACGGAGTCACCTAGTGCAG”, the binding signal was 17600 fluorescence intensity (a.u.). “GCCAGACCGCCACCGTCCGTTTCCACAACCGTGCCAGTGCCGGAGTCACCTAGTGCAG” was tested, and the binding signal was 10700 fluorescence intensity (a.u.). With “ATATATATATATATATATATATATATATATACACACACACCGGAGTCACCTAGTGCAG” the binding signal was 22200 fluorescence intensity (a.u.). In the case of “CACTTACACTTTCATTTTCGCTTCATGTAAAATAGTCAACCGGAGTCACCTAGTGCAG”, the binding signal is reported as 8980 fluorescence intensity (a.u.). With “GGCTTTTGGTTTCTTGGTGGTTGTGGATTTTTTTTTTTTGCGGAGTCACCTAGTGCAG” the binding signal was 12300 fluorescence intensity (a.u.). For “GGCGGGGCAGACGGAGGCCGACGGCTGCAGCGGGCTGGGGCGGAGTCACCTAGTGCAG”, the binding signal was 9010 fluorescence intensity (a.u.). With “GTTCCAGCTTCATGCATGCACACACACAGTAGCTCGTGCTCGGAGTCACCTAGTGCAG” the binding signal was 29300 fluorescence intensity (a.u.). “AAACTGTTCTCCTCCACTTGCCTATCTTATCCTCTCTTATCGGAGTCACCTAGTGCAG” was tested, and the binding signal was 8930 fluorescence intensity (a.u.). With “GTTCTGACTGTTGTGTTGTGGGTGTTTGGTTTATGAGCAGCGGAGTCACCTAGTGCAG” the binding signal was 8430 fluorescence intensity (a.u.). With “CTTATTTCAAATGTGTGGGTATACATATGTGCACATATATCGGAGTCACCTAGTGCAG” the binding signal was 8440 fluorescence intensity (a.u.). With “TCCACCTTTTCATCAATATAGTCATGCATTAATACAGTCACGGAGTCACCTAGTGCAG” the binding signal was 8670 fluorescence intensity (a.u.). “AGAGGGATGGGTGTGGGCAGCGGTGGGCGGTAAGGCACCACGGAGTCACCTAGTGCAG” was tested, and the binding signal was 9360 fluorescence intensity (a.u.). For “CATCCAACCATCACACACAGTTAGCATATCAGTAGTCGTTCGGAGTCACCTAGTGCAG”, the binding signal was 8210 fluorescence intensity (a.u.). In the case of “TACCTCCATATTTTAATGTATGACGCCGTTGACTTTTTATCGGAGTCACCTAGTGCAG”, the binding signal is reported as 28900 fluorescence intensity (a.u.). In the case of “ACGAACCTAAGCACTTCCAAATCAAATCAATCAAAGCTCTCGGAGTCACCTAGTGCAG”, the binding signal is reported as 56100 fluorescence intensity (a.u.). “CCCACTATCATCCGTCATCCGTGCAACGCACGGGCATTATCGGAGTCACCTAGTGCAG” was tested, and the binding signal was 9340 fluorescence intensity (a.u.). For “CCCTAAATATTTGACGCCGTTGACTTTTTTAAATATGTTTCGGAGTCACCTAGTGCAG”, the binding signal was 27300 fluorescence intensity (a.u.). With “CAATTATCCTCTGTGCTGTTTGACATTTTCTTGGTTAGTGCGGAGTCACCTAGTGCAG” the binding signal was 12000 fluorescence intensity (a.u.). For “AATGGGTGTTTTTTTAGTTGTTGTGTGTGTTTGGACGATTCGGAGTCACCTAGTGCAG”, the binding signal was 10400 fluorescence intensity (a.u.). In the case of “TCCTGTGTTTTGCAATCCTCTGTTTTTACACTTGCATTCCCGGAGTCACCTAGTGCAG”, the binding signal is reported as 10400 fluorescence intensity (a.u.). In the case of “CCTTGGGTGGGTACGGATTGGATTAGGGAGGGGAGCACAACGGAGTCACCTAGTGCAG”, the binding signal is reported as 17600 fluorescence intensity (a.u.). “TTTCTGAGAGGCATAGTTCATGTTTCCCCATATATACTTCCGGAGTCACCTAGTGCAG” was tested, and the binding signal was 8830 fluorescence intensity (a.u.). With “GGTGCTTGTTTAATCAAAGCTTGCTATTTGGTACTTTTTTCGGAGTCACCTAGTGCAG” the binding signal was 8940 fluorescence intensity (a.u.). With “GGGGATTTGGGGAGACTTTTGGAGGGGAGGAGAGAGGGCGCGGAGTCACCTAGTGCAG” the binding signal was 19700 fluorescence intensity (a.u.). In the case of “GTTCTCGTCGTTCGTGTTCTTCTGCTTCGGTTTCGTGGTGCGGAGTCACCTAGTGCAG”, the binding signal is reported as 11900 fluorescence intensity (a.u.). With “GTGCGCGTTCTTGGTGTTATGGAGGCGGGTCTCGGCGGGGCGGAGTCACCTAGTGCAG” the binding signal was 17600 fluorescence intensity (a.u.). “CTACACACAAACTTCCAACTTTTCTGTCACATCGTTCCAACGGAGTCACCTAGTGCAG” was tested, and the binding signal was 11900 fluorescence intensity (a.u.). With “TACTCAATGTCTAATGGGGTGTTTGGATGGGACTAATTTTCGGAGTCACCTAGTGCAG” the binding signal was 13000 fluorescence intensity (a.u.). For “ATTATAAGTTGTTTCTTCTTAGGTTGTGTTTAGTTCCTTGCGGAGTCACCTAGTGCAG”, the binding signal was 9250 fluorescence intensity (a.u.). For “GTGGTTATTCAATTTGTTGCTTGTTTTTGTTTCAAGTTGGCGGAGTCACCTAGTGCAG”, the binding signal was 10700 fluorescence intensity (a.u.). “TAAAAAAGTCAACGGCGTTAAACATTTTGGGATGGAGGGACGGAGTCACCTAGTGCAG” was tested, and the binding signal was 11200 fluorescence intensity (a.u.). With “ACGTCCAAATCACATTATATCAGTTCCTGTTTGTAACCGCCGGAGTCACCTAGTGCAG” the binding signal was 8550 fluorescence intensity (a.u.). For “CAAATTACTACTACCTCCGTCCCAAAATAATTGCATTTCTCGGAGTCACCTAGTGCAG”, the binding signal was 8950 fluorescence intensity (a.u.). With “GGGTTCTTTCTGTAGTAGGGGTTTTTCTTTGTTTTCTCTTCGGAGTCACCTAGTGCAG” the binding signal was 17700 fluorescence intensity (a.u.). For “ACAAATTTGTAGCCCGCTGCTCTTCTCTCTCATCTTTTATCGGAGTCACCTAGTGCAG”, the binding signal was 9220 fluorescence intensity (a.u.). For “CTACTATTGCGTTGTTTTATTTTGGCCAGTTTATTTCAAACGGAGTCACCTAGTGCAG”, the binding signal was 13400 fluorescence intensity (a.u.). In the case of “GATTTGATGGATTTGTTGAGAGATATGCTTCTTAAGCCAACGGAGTCACCTAGTGCAG”, the binding signal is reported as 8300 fluorescence intensity (a.u.). In the case of “AGTACTCCCTCCGTTTCTAAATATTTGACACCGTTGACTTCGGAGTCACCTAGTGCAG”, the binding signal is reported as 12700 fluorescence intensity (a.u.). In the case of “TTCTCTGTTTCTTCTGCCTTCACCACCTGCTCCACATTTTCGGAGTCACCTAGTGCAG”, the binding signal is reported as 10900 fluorescence intensity (a.u.). In the case of “GCCCGGCCCAGTAGATACCACCACCTCACACTCCATTCGCCGGAGTCACCTAGTGCAG”, the binding signal is reported as 9860 fluorescence intensity (a.u.).

Source: article PMC7819943, “Rice protein-binding microarrays: a tool to detect cis-acting elements near promoter regions in rice”
